# Measurements as given in PubChem BioAssay (EPA / NIEHS).
# Records with an inconclusive call do not appear. Active and inactive are the calls of the source. How the source made its calls: active means hit-call score of the fitted dose curve at least 0.9, where 1 is the maximum; inconclusive means response in the unintended direction; inactive means score below 0.9.
# Legend:
# [1] = biological target: human Serotonin, 5-Hydroxytryptamine Receptor 6 (5HT6), HTR6 (gene 3362) (UniProt P50406); assay: NVS_GPCR_h5HT6: NovaScreen (NVS) G Protein-Coupled Receptor Assay for human Serotonin, 5-Hydroxytryptamine Receptor 6 (5HT6) (AID 2283253)
# Procedure: NVS_GPCR_h5HT6 is a biochemical, single-readout assay that uses extracted gene-proteins from HEK293 in a cell-free assay. Measurements were taken 1 hour after chemical dosing in a 96-well plate.NVS_GPCR_h5HT6 is one of one assay component(s) measured or calculated from the NVS_GPCR_h5HT6 assay. It is designed to make measurements of radioligand binding, a form of binding reporter, as detected with scintillation counting signals by Filter-based radiodetection technology.Data from the assay component NVS_GPCR_h5HT6 was analyzed into 1 assay endpoint. This assay endpoint, NVS_GPCR_h5HT6, was analyzed in the positive analysis fitting direction relative to DMSO as the negative control and baseline of activity. Using a type of binding reporter, loss-of-signal activity can be used to understand changes in the binding as they relate to the gene HTR6. Furthermore, this assay endpoint can be referred to as a primary readout, because the performed assay has only produced 1 assay endpoint. To generalize the intended target to other relatable targets, this assay endpoint is annotated to the gpcr intended target family, where the subfamily is rhodopsin-like receptor.
# Binding assays used specific radioligands (tritiated, iodinated) with non-radioactive competitive displacement ligands in agonist or antagonist protocols (as indicated) and various reference compounds and inhibitors to titrate specific binding to receptors and transporters. Most enzyme assays (CYPs, kinases, phosphatases, proteases, HDACs) used recombinant protein and specific substrates (fluorescence mostly, some colorimetric and radioactive) and inhibitors, followed by a biochemical separation of substrate and product. All assays for the biochemical HTS were initially run in duplicate at a single concentration (10 uM for CYP450 assays and 25 uM for all others). […] Each assay was run with positive and negative controls, and concurrent controls on every plate. The follow-up (secondary) screen tested active chemical-pairs in concentration series, as well as a few additional assays not tested in the primary screen, some selected negative inactives, and several cases re-run in the concentration series for confirmatory purposes.
# [2] = biological target: guinea pig Opioid, Kappa 1 Receptor (OpiateK), OPRK1 (gene 100135587) (UniProt P41144); assay: NVS_GPCR_gOpiateK: NovaScreen (NVS) G Protein-Coupled Receptor Assay for guinea pig Opioid, Kappa 1 Receptor (OpiateK) (AID 2283252);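 further: radioligand displacement from kappa opioid receptor in guinea pig cerebellar membranes; active means reduced radioligand binding relative to DMSO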
# Summary of the method: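 Guinea pig cerebellar membranes were incubated with a radioligand for 2 h after compound addition; bound radioactivity was read by filter-based scintillation counting. Loss of specific binding relative to DMSO baseline defined activity; primary screen at 25 uM in duplicate.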
# [3] = biological target: human Adenosine A1 Receptor (AdoRA1), ADORA1 (gene 134) (UniProt P30542); assay: NVS_GPCR_hAdoRA1: NovaScreen (NVS) G Protein-Coupled Receptor Assay for human Adenosine A1 Receptor (AdoRA1) (AID 2283254)
# Summary of the method: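 Radioligand binding was run on human cortical membranes, cell-free, with filter-based scintillation counting 1 h after dosing. The primary screen was duplicate at 25 uM, followed by concentration series. Signal loss versus DMSO was fitted positive-direction.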
# [4] = tested on: bovine Histamine 1 Receptor (H1), gene 281231; assay: NVS_GPCR_bH1: NovaScreen (NVS) G Protein-Coupled Receptor Assay for bovine Histamine 1 Receptor (H1) (AID 2283246)
# Summary of the method: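 Radioligand displacement on bovine cerebellar membranes, 1 h after dosing, filter-based scintillation read-out; loss of signal vs DMSO. Duplicate single-concentration screen at 25 uM, then concentration-response up to 50 uM for hits.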
# [5] = NVS_GPCR_bNPY_NonSelective: NovaScreen (NVS) G Protein-Coupled Receptor Assay for bovine Neuropeptide Y (NPY) Receptor, Non-selective Binding (AID 2283245)
# Summary of the method: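 Bovine hippocampal membranes incubated 1 hour with radioligand and test chemical. Bound ligand measured by filter-based scintillation counting. Single-concentration screen at 25 uM in duplicate, then concentration-response up to 50 uM.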
# [6] = biological target: human Serotonin, 5-Hydroxytryptamine Receptor 2A (5HT2A), HTR2A (gene 3356) (UniProt P28223); assay: NVS_GPCR_h5HT2A: NovaScreen (NVS) G Protein-Coupled Receptor Assay for human Serotonin, 5-Hydroxytryptamine Receptor 2A (5HT2A) (AID 2283249)
# Procedure: NVS_GPCR_h5HT2A is a biochemical, single-readout assay that uses extracted gene-proteins from Human cortex in a tissue-based cell-free assay. Measurements were taken 1.5 hours after chemical dosing in a 48-well plate.NVS_GPCR_h5HT2A is one of one assay component(s) measured or calculated from the NVS_GPCR_h5HT2A assay. It is designed to make measurements of radioligand binding, a form of binding reporter, as detected with scintillation counting signals by Filter-based radiodetection technology.Data from the assay component NVS_GPCR_h5HT2A was analyzed into 1 assay endpoint. This assay endpoint, NVS_GPCR_h5HT2A, was analyzed in the positive analysis fitting direction relative to DMSO as the negative control and baseline of activity. […] Furthermore, this assay endpoint can be referred to as a primary readout, because the performed assay has only produced 1 assay endpoint. […]
# Binding assays used specific radioligands (tritiated, iodinated) with non-radioactive competitive displacement ligands in agonist or antagonist protocols (as indicated) and various reference compounds and inhibitors to titrate specific binding to receptors and transporters. Most enzyme assays (CYPs, kinases, phosphatases, proteases, HDACs) used recombinant protein and specific substrates (fluorescence mostly, some colorimetric and radioactive) and inhibitors, followed by a biochemical separation of substrate and product. […]
# [7] = biological target: human Serotonin, 5-Hydroxytryptamine Receptor 7 (5HT7), HTR7 (gene 3363) (UniProt P34969); assay: NVS_GPCR_h5HT7: NovaScreen (NVS) G Protein-Coupled Receptor Assay for human Serotonin, 5-Hydroxytryptamine Receptor 7 (5HT7) (AID 2283255);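 further: hits reduce specific radioligand binding relative to DMSO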
# Summary of the method: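 Radioligand displacement on membranes from CHO cells expressing human 5HT7, 1 h incubation, filter-based scintillation counting. Primary screen used a single 25 uM concentration in duplicate; actives were followed up in concentration series.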
# [8] = tested on: guinea pig Muscarinic, Peripheral (Mperiperal) Receptor, Non-selective Binding, gene 100379235; assay: NVS_GPCR_gMPeripheral_NonSelective: NovaScreen (NVS) G Protein-Coupled Receptor Assay for guinea pig Muscarinic, Peripheral (Mperiperal) Receptor, Non-selective Binding (AID 2283250)
# Summary of the method: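 Guinea pig bladder membranes, radioligand binding read 1 h after dosing by filter scintillation counting; loss of signal vs DMSO. Primary duplicate screen at 25 uM, then concentration-response up to 50 uM.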
# [9] = biological target: guinea pig Leukotriene D4 Receptor (LTD4), CYSLTR1 (gene 100135514) (UniProt Q2NNR5); assay: NVS_GPCR_gLTD4: NovaScreen (NVS) G Protein-Coupled Receptor Assay for guinea pig Leukotriene D4 Receptor (LTD4) (AID 2283248)
# Summary of the method: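 Radioligand displacement on guinea pig lung membranes, 1 h incubation, filtration and scintillation counting; DMSO as negative control. Duplicate 25 uM primary screen, then singleton concentration-response up to 50 uM.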
# [10] = tested on: guinea pig Leukotriene B4 Receptor (LTB4), gene 100379538; assay: NVS_GPCR_gLTB4: NovaScreen (NVS) G Protein-Coupled Receptor Assay for guinea pig Leukotriene B4 Receptor (LTB4) (AID 2283247)
# Procedure: NVS_GPCR_gLTB4 is a biochemical, single-readout assay that uses extracted gene-proteins from Guinea pig spleen membranes in a tissue-based cell-free assay. Measurements were taken 2 hours after chemical dosing in a 48-well plate.NVS_GPCR_gLTB4 is one of one assay component(s) measured or calculated from the NVS_GPCR_gLTB4 assay. It is designed to make measurements of radioligand binding, a form of binding reporter, as detected with scintillation counting signals by Filter-based radiodetection technology.Data from the assay component NVS_GPCR_gLTB4 was analyzed into 1 assay endpoint. This assay endpoint, NVS_GPCR_gLTB4, was analyzed in the positive analysis fitting direction relative to DMSO as the negative control and baseline of activity. Using a type of binding reporter, loss-of-signal activity can be used to understand changes in the binding as they relate to the gene Ltb4r. Furthermore, this assay endpoint can be referred to as a primary readout, because the performed assay has only produced 1 assay endpoint. To generalize the intended target to other relatable targets, this assay endpoint is annotated to the gpcr intended target family, where the subfamily is rhodopsin-like receptor. […]
# guinea pig Opioid, Kappa 1 Receptor (OpiateK), OPRK1 (gene 100135587), sequence (P41144 whole entry, looked up): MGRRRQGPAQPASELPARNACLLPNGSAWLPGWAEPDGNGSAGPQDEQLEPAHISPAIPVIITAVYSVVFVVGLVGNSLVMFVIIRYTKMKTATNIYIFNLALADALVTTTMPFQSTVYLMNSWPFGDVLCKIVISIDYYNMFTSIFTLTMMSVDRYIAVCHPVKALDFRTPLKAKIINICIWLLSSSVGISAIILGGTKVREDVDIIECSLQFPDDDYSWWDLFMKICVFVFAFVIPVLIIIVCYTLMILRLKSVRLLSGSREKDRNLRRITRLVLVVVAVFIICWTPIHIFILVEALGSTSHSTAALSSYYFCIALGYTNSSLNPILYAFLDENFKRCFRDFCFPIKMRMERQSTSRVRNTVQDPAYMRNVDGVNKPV
# human Serotonin, 5-Hydroxytryptamine Receptor 7 (5HT7), HTR7 (gene 3363), sequence (P34969 whole entry, looked up): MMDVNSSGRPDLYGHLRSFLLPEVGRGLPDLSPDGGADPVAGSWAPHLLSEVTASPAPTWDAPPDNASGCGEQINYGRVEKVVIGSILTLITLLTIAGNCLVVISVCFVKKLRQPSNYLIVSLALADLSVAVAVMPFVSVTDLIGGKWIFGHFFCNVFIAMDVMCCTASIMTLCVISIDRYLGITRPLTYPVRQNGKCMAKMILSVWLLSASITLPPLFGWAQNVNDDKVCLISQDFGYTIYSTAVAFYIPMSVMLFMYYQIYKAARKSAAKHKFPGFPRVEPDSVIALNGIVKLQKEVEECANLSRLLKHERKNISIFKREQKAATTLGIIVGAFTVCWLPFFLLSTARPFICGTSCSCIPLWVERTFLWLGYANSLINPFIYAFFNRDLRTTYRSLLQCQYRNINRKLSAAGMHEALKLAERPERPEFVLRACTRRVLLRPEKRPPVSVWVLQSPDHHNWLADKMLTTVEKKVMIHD
# human Serotonin, 5-Hydroxytryptamine Receptor 6 (5HT6), HTR6 (gene 3362), sequence (P50406 whole entry, looked up): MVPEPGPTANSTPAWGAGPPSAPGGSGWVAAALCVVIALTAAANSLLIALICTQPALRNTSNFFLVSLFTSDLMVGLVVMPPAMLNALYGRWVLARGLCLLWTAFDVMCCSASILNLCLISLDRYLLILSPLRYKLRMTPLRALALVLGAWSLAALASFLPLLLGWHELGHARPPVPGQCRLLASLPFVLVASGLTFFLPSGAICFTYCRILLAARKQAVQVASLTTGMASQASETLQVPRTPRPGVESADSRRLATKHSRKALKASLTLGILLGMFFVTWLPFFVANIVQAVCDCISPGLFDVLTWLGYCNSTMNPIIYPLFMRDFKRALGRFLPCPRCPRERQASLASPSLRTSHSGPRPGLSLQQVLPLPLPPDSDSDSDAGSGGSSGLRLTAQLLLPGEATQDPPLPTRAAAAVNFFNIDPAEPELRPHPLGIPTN
# guinea pig Leukotriene D4 Receptor (LTD4), CYSLTR1 (gene 100135514), sequence (Q2NNR5 whole entry, looked up): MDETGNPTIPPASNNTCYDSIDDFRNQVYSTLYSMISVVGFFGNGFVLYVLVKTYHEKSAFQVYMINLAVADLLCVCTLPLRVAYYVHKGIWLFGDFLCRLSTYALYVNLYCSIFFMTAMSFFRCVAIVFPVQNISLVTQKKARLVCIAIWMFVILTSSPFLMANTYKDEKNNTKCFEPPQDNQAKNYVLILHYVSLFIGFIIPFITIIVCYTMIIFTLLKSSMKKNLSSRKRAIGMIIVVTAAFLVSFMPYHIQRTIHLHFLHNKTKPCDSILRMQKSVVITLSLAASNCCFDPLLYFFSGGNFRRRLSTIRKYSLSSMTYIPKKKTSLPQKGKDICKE
# human Adenosine A1 Receptor (AdoRA1), ADORA1 (gene 134), sequence (P30542 whole entry, looked up): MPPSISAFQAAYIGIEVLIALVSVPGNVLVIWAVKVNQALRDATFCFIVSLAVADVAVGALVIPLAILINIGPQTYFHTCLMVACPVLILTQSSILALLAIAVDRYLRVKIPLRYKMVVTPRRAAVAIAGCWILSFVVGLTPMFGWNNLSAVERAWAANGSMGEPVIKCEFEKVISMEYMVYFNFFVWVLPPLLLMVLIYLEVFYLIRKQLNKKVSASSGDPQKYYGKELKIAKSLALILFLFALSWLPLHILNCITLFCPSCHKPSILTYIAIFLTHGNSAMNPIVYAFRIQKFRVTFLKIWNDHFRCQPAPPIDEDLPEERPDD
# human Serotonin, 5-Hydroxytryptamine Receptor 2A (5HT2A), HTR2A (gene 3356), sequence (P28223 whole entry, looked up): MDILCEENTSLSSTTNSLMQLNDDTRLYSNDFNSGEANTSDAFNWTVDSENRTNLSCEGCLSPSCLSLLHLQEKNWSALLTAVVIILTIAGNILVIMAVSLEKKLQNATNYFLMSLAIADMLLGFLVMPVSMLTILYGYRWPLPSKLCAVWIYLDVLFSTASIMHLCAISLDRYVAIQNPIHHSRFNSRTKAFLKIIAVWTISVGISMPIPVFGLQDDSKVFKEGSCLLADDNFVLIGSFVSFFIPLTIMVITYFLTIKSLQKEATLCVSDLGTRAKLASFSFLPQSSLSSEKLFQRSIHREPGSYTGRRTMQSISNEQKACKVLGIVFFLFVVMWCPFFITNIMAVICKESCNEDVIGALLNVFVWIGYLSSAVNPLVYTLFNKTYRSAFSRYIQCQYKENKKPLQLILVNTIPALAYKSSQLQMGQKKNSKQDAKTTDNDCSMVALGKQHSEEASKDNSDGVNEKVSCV
smiles,measurement,setting,value
CC(C)N(C(=O)SCC(Cl)=C(Cl)Cl)C(C)C,outcome,[1],inactive
COc1ccc(C(=CC(=O)N2CCOCC2)c2ccc(Cl)cc2)cc1OC,outcome,[2],inactive
same,AC50,[3],14.2 µM (active)
CCNc1nc(Cl)nc(NC(C)(C)C#N)n1,AC50,[3],4.08 µM (active)
CCOP(=O)(SC(C)CC)N1CCSC1=O (stereo unspecified),outcome,[4],inactive
C#CCC1=C(C)C(OC(=O)C2C(C=C(C)C)C2(C)C)CC1=O (stereo unspecified),outcome,[3],inactive
CC[C@H](C)[C@H]1O[C@]2(C=C[C@@H]1C)C[C@@H]1C[C@@H](C/C=C(\C)[C@@H](O[C@H]3C[C@H](OC)[C@@H](O[C@H]4C[C@H](OC)[C@@H](NC)[C@H](C)O4)[C@H](C)O3)[C@@H](C)/C=C/C=C3\CO[C@@H]4[C@H](O)C(C)=C[C@@H](C(=O)O1)[C@]34O)O2,AC50,[5],20.6 µM (active)
same,AC50,[6],26.9 µM (active)
same,AC50,[2],25 µM (active)
same,AC50,[1],13.9 µM (active)
same,AC50,[7],4.29 µM (active)
N#CSCSC#N,AC50,[8],7.4 µM (active)
same,AC50,[2],38.7 µM (active)
CSc1nc(NC(C)C)nc(NC(C)C)n1,AC50,[3],3.54 µM (active)
CCOC(=O)CC(SP(=O)(OC)OC)C(=O)OCC (stereo unspecified),outcome,[8],inactive
same,outcome,[3],inactive
C=C(C)[C@H]1Cc2c(ccc3c2O[C@@H]2COc4cc(OC)c(OC)cc4[C@@H]2C3=O)O1,AC50,[1],1.13 µM (active)
CC(C)[C@H](C(=O)O[C@H](C#N)c1cccc(Oc2ccccc2)c1)c1ccc(Cl)cc1,AC50,[7],6.87 µM (active)
C[Si](Cn1cncn1)(c1ccc(F)cc1)c1ccc(F)cc1,AC50,[2],25 µM (active)
same,AC50,[7],16.6 µM (active)
CCC(=O)Nc1ccc(Cl)c(Cl)c1,AC50,[1],7.47 µM (active)
Cc1ccn2nc(S(=O)(=O)Nc3c(F)cccc3F)nc2n1,outcome,[8],inactive
CN(C)C(=O)Nc1cccc(C(F)(F)F)c1,outcome,[4],inactive
FC(F)C(F)(F)OCC(Cn1cncn1)c1ccc(Cl)cc1Cl (stereo unspecified),outcome,[2],inactive
same,AC50,[3],25 µM (active)
CCOP(=S)(OCC)Oc1cc(C)nc(C(C)C)n1,outcome,[9],inactive
CCOP(=O)(NC(C)C)Oc1ccc(SC)c(C)c1 (stereo unspecified),AC50,[2],16.3 µM (active)
CCc1cccc(C)c1N(C(=O)CCl)C(C)COC (stereo unspecified),AC50,[2],16.2 µM (active)
O=C(O)c1cc(Oc2ccc(C(F)(F)F)cc2Cl)ccc1[N+](=O)[O-],outcome,[10],inactive
Cc1cc(C2CC2)nc(Nc2ccccc2)n1,outcome,[8],inactive
same,AC50,[3],9.57 µM (active)
same,AC50,[7],25 µM (active)
CCOP(=S)(OCC)Oc1ccc([N+](=O)[O-])cc1,AC50,[10],7.9 µM (active)
COP(=O)(OC)OC(Br)C(Cl)(Cl)Br (stereo unspecified),outcome,[5],inactive
same,AC50,[9],0.00229 µM (active)
same,AC50,[2],33.3 µM (active)
same,AC50,[1],9.88 µM (active)
CCCOCC(=Nc1ccc(Cl)cc1C(F)(F)F)n1ccnc1,outcome,[9],inactive
same,outcome,[2],inactive
CC(C)=CC1C(C(=O)OCN2C(=O)C3=C(CCCC3)C2=O)C1(C)C (stereo unspecified),outcome,[7],inactive
CCOC(=O)COc1cc(-c2nn(C)c(OC(F)F)c2Cl)c(F)cc1Cl,outcome,[8],inactive
